Active and inactive are the calls of the source. The calls were made as follows: active = hit-call score of the fitted dose curve at least 0.9, where 1 is the maximum; inactive = score below 0.9.

These results are taken from PubChem BioAssay (EPA / NIEHS).

What all share (details): mRNA level, 48 h; actives raise or lower the signal
Read-out in test [1]: Bcl-2 (BID) gene, BID (gene 637)
Nature of the test: LTEA_HepaRG_BID: Life Technologies and Expression Analysis (LTEA) Assay for Bcl-2 (BID) gene using HepaRG (AID 2283476). The gist of the method: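 Gene expression by qRT-PCR in HepaRG cells after 48 h exposure, duplicate wells, eight half-log concentrations topping at 100 uM in 0.5% DMSO. Normalized to ACTB, GAPDH, POLR2A; bidirectional fitting relative to DMSO.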

Read-out in another test: Caspase-3 (Homo sapiens) (UniProt P42574)
The test can be described thus: LTEA_HepaRG_CASP3: Life Technologies and Expression Analysis (LTEA) Assay for cysteine-aspartic acid protease (CASP3) using HepaRG (AID 2283477). In outline: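 In HepaRG liver cells dosed for 48 h at up to 100 uM (eight-point, duplicate), CASP3 expression changes are scored by qRT-PCR. Activity is fitted in both directions with 0.5% DMSO as baseline.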

Read-out in test [2]: Cytochrome P450 (CYP24A1), CYP24A1 (gene 1591)
The test can be described thus: LTEA_HepaRG_CYP24A1: Life Technologies and Expression Analysis (LTEA) Assay for Cytochrome P450 (CYP24A1) using HepaRG (AID 2283478). The gist of the method:
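Human liver HepaRG cultures receive each chemical for 48 h across an eight-point half-log series topping at 100 uM in 0.5% DMSO. Induction or suppression of CYP24A1 mRNA is scored relative to vehicle after housekeeping-gene normalization.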

Read-out in test [3]: Cytochrome P450 (CYP1A2), CYP1A2 (gene 1544)
Nature of the test: LTEA_HepaRG_CYP1A2: Life Technologies and Expression Analysis (LTEA) Assay for Cytochrome P450 (CYP1A2) using HepaRG (AID 2283479). The gist of the method:
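Assesses CYP1A2 mRNA in human HepaRG liver cells after 48 h chemical exposure at up to 100 uM. Values come from qRT-PCR with bidirectional curve fitting relative to DMSO.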

Read-out in test [4]: cysteine-aspartic acid protease (CASP8), CASP8 (gene 841)
The test can be described thus: LTEA_HepaRG_CASP8: Life Technologies and Expression Analysis (LTEA) Assay for cysteine-aspartic acid protease (CASP8) using HepaRG (AID 2283480). In outline: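 Differentiated HepaRG cells in serum-free induction medium, 48 h exposure, eight-point half-log series from 100 uM in 0.5% DMSO, duplicates. CASP8 mRNA by qRT-PCR, normalized to ACTB, GAPDH, POLR2A; bidirectional fit versus DMSO.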

Read-out in test [5]: Cytochrome P450 (CYP2B6), CYP2B6 (gene 1555)
The test can be described thus: LTEA_HepaRG_CYP2B6: Life Technologies and Expression Analysis (LTEA) Assay for Cytochrome P450 (CYP2B6) using HepaRG (AID 2283481). The gist of the method: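 Using 48 h treatment of HepaRG cells in serum-free induction medium, concentrations spanned half-log steps from 100 uM in 0.5% DMSO vehicle. CYP2B6 mRNA induction or loss is scored by qRT-PCR against DMSO.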

Read-out in test [6]: Cytochrome P450 2C19 (Homo sapiens) (UniProt P33261)
Nature of the test: LTEA_HepaRG_CYP2C19: Life Technologies and Expression Analysis (LTEA) Assay for CYP2C19 using HepaRG (AID 2283482). The gist of the method: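 Human HepaRG liver cells received test chemicals for 48 h (highest 100 uM, half-log dilutions in 0.5% DMSO). CYP2C19 mRNA induction or loss is read by multiplexed qRT-PCR and fitted in both directions versus vehicle.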

Read-out in another test: CYP2C8 (gene 1558)
Nature of the test: LTEA_HepaRG_CYP2C8: Life Technologies and Expression Analysis (LTEA) Assay for CYP2C8 using HepaRG (AID 2283483). The gist of the method: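 Differentiated HepaRG cells in serum-free induction medium exposed 48 h in duplicate to 8 half-log concentrations from 100 uM in 0.5% DMSO. CYP2C8 mRNA by qRT-PCR normalized to ACTB, GAPDH, POLR2A; bidirectional fit versus DMSO.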

Read-out in a further test: CYP2C9 (gene 1559)
Nature of the test: LTEA_HepaRG_CYP2C9: Life Technologies and Expression Analysis (LTEA) Assay for CYP2C9 using HepaRG (AID 2283484). The gist of the method:
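Differentiated human HepaRG cells in serum-free induction medium were exposed 48 h to chemicals in 8-point half-log series from 100 uM (0.5% DMSO), in duplicate. CYP2C9 mRNA was measured by qRT-PCR, normalized to ACTB/GAPDH/POLR2A, with bidirectional fitting versus DMSO.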

Read-out in another test: CYP2E1 (gene 1571)
The test can be described thus: LTEA_HepaRG_CYP2E1: Life Technologies and Expression Analysis (LTEA) Assay for CYP2E1 using HepaRG (AID 2283485). In outline:
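HepaRG cells, plated 48 h, then exposed 48 h in serum-free induction medium to eight half-log concentrations from 100 uM in 0.5% DMSO, duplicate. CYP2E1 mRNA by qRT-PCR, normalized to ACTB/GAPDH/POLR2A; bidirectional fit versus DMSO.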

Read-out in another test: CYP4A11 (gene 1579)
The test can be described thus: LTEA_HepaRG_CYP4A11: Life Technologies and Expression Analysis (LTEA) Assay for CYP4A11 using HepaRG (AID 2283486). The gist of the method: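 Readout is CYP4A11 mRNA induction or suppression (qRT-PCR, ACTB/GAPDH/POLR2A normalization) in human HepaRG cells after 48 h chemical treatment, concentrations to 100 uM in 0.5% DMSO, fitted bidirectionally against vehicle.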

Read-out in test [7]: Cytochrome P450 3A4 (Homo sapiens) (UniProt P08684)
The test can be described thus: LTEA_HepaRG_CYP3A4: Life Technologies and Expression Analysis (LTEA) Assay for CYP3A4 using HepaRG (AID 2283487). The gist of the method: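 In a human hepatic line (HepaRG), duplicate wells were treated 48 h with up to 100 uM chemical in half-log dilutions. Endpoint: CYP3A4 mRNA induction or loss relative to 0.5% DMSO vehicle, by qRT-PCR.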

Read-out in test [8]: DNA damage-inducible transcript 3 (DDIT3), DDIT3 (gene 1649)
The test can be described thus: LTEA_HepaRG_DDIT3: Life Technologies and Expression Analysis (LTEA) Assay for DNA damage-inducible transcript 3 (DDIT3) using HepaRG (AID 2283488). In outline:
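HepaRG cells, 48 h after plating, exposed 48 h in serum-free induction medium to 8 half-log concentrations up to 100 uM in 0.5% DMSO, in duplicate. DDIT3 mRNA measured by TaqMan qRT-PCR, normalized to ACTB, GAPDH and POLR2A. Fitted bidirectionally against DMSO.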

Read-out in test [9]: Early growth response protein 1 (EGR1) transcription factor, EGR1 (gene 1958)
Nature of the test: LTEA_HepaRG_EGR1: Life Technologies and Expression Analysis (LTEA) Assay for Early growth response protein 1 (EGR1) transcription factor using HepaRG (AID 2283490). In outline:
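Differentiated HepaRG cells in serum-free induction medium exposed 48 hours, duplicate, to 8 half-log concentrations up to 100 uM in 0.5% DMSO. EGR1 mRNA measured by TaqMan qRT-PCR, normalized to ACTB, GAPDH, POLR2A; bidirectional fit versus DMSO.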

Read-out in test [10]: Ezrin (EZR), EZR (gene 7430)
Nature of the test: LTEA_HepaRG_EZR: Life Technologies and Expression Analysis (LTEA) Assay for Ezrin (EZR) using HepaRG (AID 2283491). The gist of the method:
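Gain or loss of EZR mRNA is scored relative to 0.5% DMSO in human HepaRG cultures treated 48 h with test chemicals in duplicate, eight half-log concentrations from 100 uM.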

Read-out in a further test: CYP3A5 (gene 1577)
Nature of the test: LTEA_HepaRG_CYP3A5: Life Technologies and Expression Analysis (LTEA) Assay for CYP3A5 using HepaRG (AID 2283493). The gist of the method:
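HepaRG cells, plated 48 h then in serum-free induction medium, dosed in duplicate for 48 h with eight half-log concentrations up to 100 uM in 0.5% DMSO. Gene mRNA by Fluidigm TaqMan qRT-PCR, normalized to ACTB, GAPDH, POLR2A.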

Read-out in test [11]: Fatty Acid-Binding Protein 1 (FABP1), FABP1 (gene 2168)
The test can be described thus: LTEA_HepaRG_FABP1: Life Technologies and Expression Analysis (LTEA) Assay for Fatty Acid-Binding Protein 1 (FABP1) using HepaRG (AID 2283494). In outline: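 Differentiated human HepaRG cells exposed 48 h in serum-free induction medium to eight half-log concentrations up to 100 uM (0.5% DMSO), duplicate. FABP1 mRNA by qRT-PCR, normalised to ACTB, GAPDH, POLR2A; bidirectional fitting against DMSO.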

Read-out in test [12]: Cytochrome P450 4A22 (Homo sapiens) (UniProt Q5TCH4)
Nature of the test: LTEA_HepaRG_CYP4A22: Life Technologies and Expression Analysis (LTEA) Assay for Cytochrome P450 4A22 (CYP4A22) using HepaRG (AID 2283495). In outline: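 Cryopreserved HepaRG cells, plated and cultured 48 h, then switched to serum-free induction medium and treated 48 h (duplicates, up to 100 uM, half-log steps, 0.5% DMSO). Expression change of CYP4A22 was fitted bidirectionally against vehicle.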

Read-out in test [13]: Pro-epidermal growth factor (Homo sapiens) (UniProt P01133)
The test can be described thus: LTEA_HepaRG_EGF: Life Technologies and Expression Analysis (LTEA) Assay for Epidermal growth factor (EGF) using HepaRG (AID 2283489). In outline: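 EGF expression changes in human HepaRG cells are scored by bidirectional fitting relative to 0.5% DMSO controls. Chemicals are tested at eight half-log concentrations up to 100 uM for 48 h in serum-free induction medium.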

Read-out in test [14]: Cytochrome P450 3A7 (Homo sapiens) (UniProt P24462)
Nature of the test: LTEA_HepaRG_CYP3A7: Life Technologies and Expression Analysis (LTEA) Assay for CYP3A7 using HepaRG (AID 2283492). In outline:
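Cells were thawed, plated, cultured 48 h, then treated for a further 48 h with chemicals (eight-point half-log series from 100 uM, 0.5% DMSO). RNA was isolated and CYP3A7 expression quantified by qRT-PCR normalised to ACTB, GAPDH and POLR2A.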

Chain of Cytochrome P450 2C19 (Homo sapiens) (P33261 whole entry, looked up): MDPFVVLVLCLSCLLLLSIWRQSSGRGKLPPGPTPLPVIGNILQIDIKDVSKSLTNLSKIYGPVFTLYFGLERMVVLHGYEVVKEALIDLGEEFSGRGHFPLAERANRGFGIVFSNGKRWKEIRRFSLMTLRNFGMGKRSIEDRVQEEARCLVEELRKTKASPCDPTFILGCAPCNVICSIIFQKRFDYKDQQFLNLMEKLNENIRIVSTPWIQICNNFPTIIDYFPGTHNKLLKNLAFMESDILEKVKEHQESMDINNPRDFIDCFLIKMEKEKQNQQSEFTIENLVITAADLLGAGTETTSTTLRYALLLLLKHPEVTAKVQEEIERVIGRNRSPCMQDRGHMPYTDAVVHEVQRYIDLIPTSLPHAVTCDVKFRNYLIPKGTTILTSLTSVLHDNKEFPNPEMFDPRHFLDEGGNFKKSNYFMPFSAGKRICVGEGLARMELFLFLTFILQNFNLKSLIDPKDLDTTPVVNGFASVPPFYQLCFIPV
Chain of Caspase-3 (Homo sapiens) (P42574 whole entry, looked up): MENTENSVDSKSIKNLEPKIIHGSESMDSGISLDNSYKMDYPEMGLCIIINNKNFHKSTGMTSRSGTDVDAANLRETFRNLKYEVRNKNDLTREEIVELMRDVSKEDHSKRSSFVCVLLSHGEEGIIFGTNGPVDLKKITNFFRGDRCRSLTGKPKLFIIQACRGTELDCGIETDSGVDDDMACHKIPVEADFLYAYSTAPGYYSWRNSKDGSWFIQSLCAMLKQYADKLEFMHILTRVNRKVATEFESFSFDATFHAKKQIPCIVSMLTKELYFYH
Chain of Cytochrome P450 3A4 (Homo sapiens) (P08684 whole entry, looked up): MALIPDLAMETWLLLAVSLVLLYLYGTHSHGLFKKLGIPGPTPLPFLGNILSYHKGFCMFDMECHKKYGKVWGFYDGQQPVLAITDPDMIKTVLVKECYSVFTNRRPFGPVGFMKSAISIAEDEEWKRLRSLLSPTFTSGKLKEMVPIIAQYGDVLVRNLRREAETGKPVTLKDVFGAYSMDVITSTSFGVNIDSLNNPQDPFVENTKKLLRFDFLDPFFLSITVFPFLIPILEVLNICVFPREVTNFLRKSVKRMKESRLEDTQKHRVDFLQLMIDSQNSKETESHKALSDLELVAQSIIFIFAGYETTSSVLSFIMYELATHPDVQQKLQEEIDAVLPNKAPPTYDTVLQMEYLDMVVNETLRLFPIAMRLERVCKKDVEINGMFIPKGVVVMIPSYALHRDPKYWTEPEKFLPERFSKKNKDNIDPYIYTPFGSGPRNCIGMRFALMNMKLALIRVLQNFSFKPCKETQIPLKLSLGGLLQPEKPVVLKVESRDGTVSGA
Chain of Cytochrome P450 3A7 (Homo sapiens) (P24462 whole entry, looked up): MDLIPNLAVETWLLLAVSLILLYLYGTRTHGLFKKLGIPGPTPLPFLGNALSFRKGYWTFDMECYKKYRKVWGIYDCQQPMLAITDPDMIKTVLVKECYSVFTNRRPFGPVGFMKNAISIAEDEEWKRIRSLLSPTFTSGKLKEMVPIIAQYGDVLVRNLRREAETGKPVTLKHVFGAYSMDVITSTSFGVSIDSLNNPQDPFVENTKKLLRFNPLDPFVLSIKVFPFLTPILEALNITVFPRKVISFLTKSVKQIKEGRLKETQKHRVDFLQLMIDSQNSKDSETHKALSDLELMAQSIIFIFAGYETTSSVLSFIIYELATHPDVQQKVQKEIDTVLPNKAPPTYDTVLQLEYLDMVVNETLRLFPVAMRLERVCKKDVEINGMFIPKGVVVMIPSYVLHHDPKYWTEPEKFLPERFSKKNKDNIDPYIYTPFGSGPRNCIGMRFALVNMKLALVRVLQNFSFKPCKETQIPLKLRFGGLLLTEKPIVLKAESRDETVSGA

A word on the AC50: it is the concentration at which the activity in the assay is half-maximal. For `O=c1n(Cl)c(=O)n(Cl)c(=O)n1Cl`, the call (in [1]; with Caspase-3 (Homo sapiens); in test [2]; in test [4]; in test [5]; in [6]) was inactive. In addition, the molecule was called inactive (with CYP2C8 (gene 1558); in the test with CYP2C9 (gene 1559); with CYP2E1 (gene 1571); in the test with CYP4A11 (gene 1579); in test [7]; in [8]). Besides, the result (in test [9]; in test [10]; in the test with CYP3A5 (gene 1577); in test [11]; in test [12]) was inactive. For the same molecule, in test [3], the half-maximal activity concentration (AC50) is 50 µM (active).
Take `COc1ccc(-c2ccccc2)cc1NNC(=O)OC(C)C`: the result (in test [1]; in the test with Caspase-3 (Homo sapiens); in test [2]; in [4]; in test [5]; in test [6]) was inactive. Also, the molecule was classed as inactive (with CYP2C8 (gene 1558); with CYP2C9 (gene 1559); with CYP2E1 (gene 1571); in the test with CYP4A11 (gene 1579); in test [7]; in test [8]). The call (in test [13]; in test [10]; with CYP3A5 (gene 1577); in [11]; in test [12]) was inactive. The AC50 in test [3] was 74.5 µM (active).
Take `C=C(C)CN(CC)c1c([N+](=O)[O-])cc(C(F)(F)F)cc1[N+](=O)[O-]`: the molecule was called inactive (in test [1]; in the test with Caspase-3 (Homo sapiens); in test [2]; in test [4]; with CYP2C8 (gene 1558); with CYP2C9 (gene 1559)). For the same molecule, the outcome (in the test with CYP4A11 (gene 1579); in test [13]; in [9]; in [10]; in test [14]; with CYP3A5 (gene 1577)) was inactive. Further, the call in test [12] was inactive. In addition, the concentration at half-maximal activity (AC50) in test [3] was 33 µM (active); in [5], 23.6 µM (active); in test [6] it was 50 µM (active); with CYP2E1 (gene 1571), 87.9 µM (active); in [7], 50 µM (active); in test [11], 50 µM (active).
